Test results taken from PubChem BioAssay.

Key:
[1] = NFkB reporter suppression in cystic fibrosis bronchial cells – cell-based, uHTS hits, panel, cytotoxicity readout, dose response (AID 624344); details: CF bronchial epithelial cells, PAF-induced NFkB reporter inhibition, with PAF, run 1; at 79 µM (top of the series) unless noted
[2] = as above; details: CF bronchial epithelial cells, PAF-induced NFkB reporter inhibition, with PAF, run 2; at 79 µM (top of the series) unless noted

Compound | inhibition [1] [%] | inhibition [2]
COc1cccc(C(=O)N2C(C(C)C)COc3cc(Br)ccc3S2(=O)=O)c1 (stereo not drawn) | 118 | 101%
Cc1cc(C)nc(Sc2ncnc(N)c2[N+](=O)[O-])n1 | 96.2 | 88.9%
O=C(NCc1cccnc1)/C(=C\c1ccc(-c2cccc(Cl)c2)o1)S(=O)(=O)c1ccccc1 | 101 | 99.2%
CN(C)c1ccc(Nc2ncnc3ccc(Br)cc23)cc1 | 104 | 118%
CCCCCCc1cc2cc(C(=O)OCC)c(=O)oc2cc1O | 106 | 117%
O=C(NCc1ccco1)c1nc2c(nnn2Cc2ccccc2Cl)c(=O)[nH]1 | 115 | 107%
Nc1nc(N)nc(-c2cc(O)ccc2O)n1 | 105 | 116%
O=S(=O)(c1cccc2cnccc12)N1CCCNCC1 | 116 | 105%
Cc1nc(N2CCC(C(N)=O)CC2)c2c(-c3cccs3)csc2n1 | 97.5 | 93.8%
Cc1cccc(N=c2oc3cc(O)ccc3cc2C(N)=O)c1 | 87.7 | 80%
CN(C)C=Nc1c(C(=O)c2ccccc2)sc2nccc(N(C)C)c12 | 100 | 105%
CNc1ccc2ncc(-c3cccc(C(=O)N(C)C)c3)n2n1 | 111 | 106%
COc1ccc(CN(C(=O)CSc2nnc(-c3c[nH]c4ccccc34)o2)c2ccc(F)cc2)cc1OC | 101 | 103%
C[C@H](CO)N1C[C@H](C)[C@@H](CN(C)C(=O)Nc2ccc3c(c2)OCO3)Oc2c(NC(=O)Nc3ccc(C(F)(F)F)cc3)cccc2C1=O | 113 | 105%
Cc1ccc(NS(=O)(=O)c2ccc(-c3cnc(C4CC4)o3)cc2)c(C)c1 | 104 | 111%
CC(C)C[C@@H]1NC(=O)[C@H](Cc2ccccc2)N(C)C(=O)[C@H](C)NC(=O)c2ccccc2NC(=O)[C@H](Cc2ccc(O)cc2)N(C)C1=O | 102 | 103%
CCOC(=O)c1ccc(NC(=O)Nc2nncs2)cc1 | 83.2 | 111%

Compound | inhibition [1] [%] | inhibition [2]
CC(=O)Nc1ccc(Nc2nc(-c3sc(NC(C)=O)nc3C)cs2)cc1 | 103 | 110%
COc1ccc(C2=Nn3c(nnc3-c3ccccc3OC)SC2)cc1OC1CCOC1 (stereo not drawn) | 92.2 | 92.2%
COc1ccc(-c2cn[nH]c2-c2ccc(OCc3ccc([N+](=O)[O-])cc3)cc2O)cc1 | 105 | 115%
COc1ccc2c(c1OC)C(=O)N1c3ccccc3C(=O)N(c3ccccc3)C21 (stereo not drawn) | 112 | 102%
Cc1c(NC(=O)c2cc(-c3cccs3)nc3ccccc23)c(=O)n(-c2ccccc2)n1C | 112 | 103%
CC1=C(C(=O)OCc2ccc3c(c2)OCO3)C(c2cccc([N+](=O)[O-])c2)NC(=O)N1 (stereo not drawn) | 79.1 | 92.2% [at 19.8 µM]
N#CC(C#N)c1ccnc2ccccc12 | 110 | 102%
CCOc1ccccc1N1CCN(C(=O)c2cc(-c3cc(OC)ccc3OC)nc3ccccc23)CC1 | 107 | 104%
CC(=C/c1ccccc1)/C=N/n1c(-c2ccncc2)n[nH]c1=S | 110 | 103%
CC(C)(C)S(=O)N1Cc2cc(C(=O)NCC(F)(F)F)nc(-c3cccc(-c4cccc(F)c4)c3)c2[C@@H]1CCO (stereo partly drawn) | 110 | 103%
Nc1nc(N)nc(-c2ccc(Cl)c(Cl)c2)n1 | 116 | 101%
O=c1[nH]c(C2CCN(S(=O)(=O)c3ccc4c(c3)OCCO4)CC2)nc2c1nnn2Cc1c(F)cccc1Cl | 93 | 101%
Cc1ccc(S(=O)(=O)N2[C@@H](c3ccc(C(C)(C)C)cc3)C(C(=O)O)=CC[C@H]2c2ccc(C(C)C)cc2)cc1 | 65 | 115%
COc1ccc(-c2csc(/C(C#N)=C\c3ccc(O)c([N+](=O)[O-])c3)n2)cc1OC | 97.7 | 102%
c1ccc2c(-c3ccc4nncn4c3)cncc2c1 | 92.3 | 79%
O=C1OC(Nc2nc(-c3ccc(F)cc3)cs2)c2ccccc21 (stereo not drawn) | 102 | 113%
Cc1ccc(-n2nnnc2Sc2ccc(S(=O)(=O)NCCN(C)C)cc2[N+](=O)[O-])cc1 | 104 | 114%
